RGS4 inh = blocks human RGS4-accelerated GTP hydrolysis | P49798 | Transcreener GDP fluorescence polarization, RGS4-accelerated GTP hydrolysis | Potency, µM (series often up to 114 µM), without a hit: at the top dose activity change, negative = inhibition, most hits filed as inhibitors | hit rate 0.039% among 390,000 | AID 504845; note: % is set by controls: 0 for no effect and ±100 for the full control effect; nearly all actives have a fitted effect of over 75% in size
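MLSMR compounds (23 nl, pin-transferred) preincubated 10 min at room temperature with a 500nM (2x) first reagent, then RGS4 at 900nM (2x) plus Transcreener GDP mix added; fluorescence polarization (620/688 nm) read before and after 90 min at 30 °C.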
EPAC2 antagonist = blocks human EPAC2 exchange factor. Q8WZA2. EPAC2 GEF exchange of Rap1B-BODIPY-GDP, fluorescence. Potency, µM (highest dose often 114 µM), without a hit: top-dose activity, negative = inhibition, hits mostly inhibitors. hit rate 0.18% among 360,000; note: % is set by controls: 0 for no effect and ±100 for the full control effect; nearly all actives have a fitted effect of over 45% in size
EPAC2 ag = EPAC2 (human) agonism; EPAC2 activation, biochemical qHTS; response scale: 100% = 6.5 mM cAMP response; hit rate 0.079% among 360,000; Q8WZA2; Potency, µM (highest dose often 154 µM), inactives show at the top dose activation, most hits filed as activators; note: nearly all actives have a fitted effect of over 50% in size
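Guanine nucleotide exchange by EPAC2 is measured as reduced fluorescence of BODIPY-GDP once it is released from 250 nM Rap1B. Plates are read kinetically for 30 min at room temperature; results are scaled to 6.5 mM cAMP.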
EPAC1 antagonist = blocks human EPAC1 exchange factor | EPAC1 GEF assay, Rap1b-BODIPY-GDP exchange fluorescence | Potency, µM (series often up to 115 µM), inactives show at the top dose activity change, negative = inhibition, actives largely listed as inhibitors | hit rate 0.14% among 360,000;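 note: plate controls were vehicle for no effect and positive control for full effect; nearly all actives have a fitted effect of over 50% in size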
BRCA1 expr up = BRCA1 expression activation | MCF7-BRCA1-FFLuc reporter, luminescence, 48 h; response scale: scaled: vehicle 0%, 10 µM genistein 100% | Potency, µM (titrated, usually from 46.1 µM), for the others: at the top dose activation, actives largely listed as activators | hit rate 1.1% among 380,000 | AID 624202; note: nearly all actives have a fitted effect of over 80% in size
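Luminescence from a BRCA1-driven firefly luciferase in MCF7 cells was read after 48 h compound exposure at 37 C. Data normalized against DMSO and a 10microM genistein activation control, then curve-fitted across the titration.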
EPAC1 agonist = EPAC1 (human) agonism. Potency, µM (doses to about 154 µM), for inactives: at the top dose activation, actives largely listed as activators. hit rate 0.073% among 360,000. EPAC1 agonist qHTS, biochemical assay; response scale: 100% = response to 6.5 mM cAMP. O95398; note: nearly all actives have a fitted effect of over 60% in size
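Multi-concentration qHTS readout: loss of Rap1B-bound BODIPY-GDP fluorescence driven by 100 nM EPAC1 with excess GDP (50 uM), monitored kinetically at room temperature; agonist response expressed relative to 6.5 mM cAMP.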
Starred values were filed as active, the others as inactive; i = inactive; ? = inconclusive; · = no result shown; ! = not confirmed by another sample; [ ] = dose if it differs, or a comment. Rows were chosen to be rich in hits. Some 1.3% of all compounds tested hit in one or more screens of this group. Calls come from the whole dose curve; as a rule, active = well fitted curve in the direction sought with a large enough effect; inconclusive = small, poorly fitted or top-dose-only effect, or another doubt; inactive = no such curve, though single readings can be large; an effect the other way counts as inactive or inconclusive. Potency is the fitted concentration of half-maximal effect.

SMILES | RGS4 inh | EPAC2 antagonist | EPAC2 ag | EPAC1 antagonist | BRCA1 expr up | EPAC1 agonist
CC(=O)c1c(C)n(CC2CCCO2)c2ccc(O)cc12 (stereo not drawn) | 15% | 2% | -2% | 1% | 14% | 3%
COc1cc(/C=C2\C(=O)NC(=O)N(c3ccccc3)C2=O)c([N+](=O)[O-])cc1OC | ? | -2% | 7% | -8% | -9% | 6%
COc1ccc(OC)c(N2C(=O)/C(=C/c3ccco3)C(=O)NC2=S)c1 | ? | ? | 3% | 8.9µM* | -12% | 4%
COC(=O)[C@@H]1C[C@@]1(C)[C@@H](NP(=O)(c1ccccc1)c1ccccc1)c1ccccc1 | 1% | -14% | 5% | -4% | -11% | 3%
N#C/C(=C/c1ccc(O)c(O)c1)C(N)=S | 6.7µM* | · | · | · | · | ·
Cc1ccc(C2=CCNCC2)cc1 | -34% | -1% | 1% | -24% | 0% | 13%
c1cc2c(cc1N1CCOCC1)CNCc1cnnn1-2 | · | 5% | 4% | 0% | 10% | -11%
C[C@]12C=CC(=O)C=C1CC[C@@H]1[C@@H]2CC[C@]2(C)C(=O)CC[C@@H]12 | -1% | -2% | 0% | 9% | -14% | -31%
CCOC(=O)c1c(N)n(CCCOC(=O)c2ccco2)c2nc3ccccc3nc12 | -7%[11.4 µM] | -5% | -11% | -15% | -91% | 3%
COc1ccc(/C=C/C2=CCN(C)CC2)cc1 | 12% | 0% | 11% | ? | ? | 8%
CCOC(=O)c1c(-n2c(C)cc(/C=C3\C(=O)NC(=O)N(C)C3=O)c2C)sc2c1CCCC2 | ? | -9% | 4% | -1% | -40% | 12%
C[C@]12C=CC(=O)C=C1CC[C@@H]1C2=CC[C@]2(C)[C@@H](C(=O)CN3CCN(c4cc(N5CCCC5)nc(N5CCCC5)n4)CC3)CC[C@@H]12 | 11µM*! | 21% | -1% | 4% | 0% | -6%
Oc1c(Cl)cccc1Cc1cc(Cl)cc(Cl)c1O | -11% | 22µM* | 0% | 79µM* | -83% | 0%
OC(CCNCCc1c[nH]c2ccccc12)C(F)(F)F (stereo not drawn) | -24% | -2% | 2% | 5% | -2% | -3%
CN1CC=C(/C=C/c2ccc(-c3ccccc3)cc2)CC1 | -18% | 10% | 2% | -19% | 8.9µM* | 5%
CCCCCn1c(NC(=O)c2ccco2)c(C(=O)OCC)c2nc3ccccc3nc21 | ? | 40µM* | 6% | 50µM* | -80% | -15%
CC(=O)N1CCN(c2ccc(OC[C@H]3CO[C@](Cn4ccnc4)(c4ccc(Cl)cc4Cl)O3)cc2)CC1 | ? | -27% | 8% | -25% | -33% | -14%
CCn1c(O)c(/C=N/NC(=O)c2ccncc2)c(=O)n(CC)c1=S | -9% | 8% | ? | 69% | -20% | 56µM*
CCN(CC)CCCN=Cc1c(O)n(Cc2ccc(F)cc2)c(=O)[nH]c1=O | 3% | -3% | 0%[15.6 µM] | 9% | -23% | 0%
O=C(C1CC(c2ccc(Cl)c(Cl)c2)=NO1)N1CCC2(CC1)OCCO2 (stereo not drawn) | 8% | -2% | 4% | 10% | 8.9µM* | 4%
COc1ccc(N2C(=O)/C(=C/c3ccc(C)o3)C(=O)NC2=S)cc1 | ? | 12% | 8% | ? | -17% | 6%
CC(C)CCOP(=O)(c1ccc(N(C)C)cc1)C(O)c1ccc(Cl)cc1Cl (stereo not drawn) | -8% | 35µM* | 5% | -23% | -97% | 2%
CC(Cc1ccccc1)/[N+]([O-])=C\c1ccc(C(F)(F)F)cc1 (stereo not drawn) | -7% | 0% | -1% | 0% | 10µM* | -9%
CCC(C)/C=C(C)/C=C/C1=CC2=C(Cl)C(=O)C(C)(OC(C)=O)C(=O)C2=CO1 (stereo not drawn) | -22% | -13% | -1% | ? | 23% | -24%
O=P(Nc1cccnc1)(Oc1ccccc1Cl)Oc1ccccc1Cl | -10% | 56µM* | 6% | -14% | -10% | 6%
O=C(CN1CCCC1)Nc1ccc(NC(=O)Nc2ccccc2)cc1 | -28% | 6% | 8% | 0% | 2.8µM* | 18%

Bioassay records as filed in PubChem BioAssay.
